The whole screen tested about 5,500 compounds, of which about 2,000 (36%) were called active. Inconclusive results (about 18%) are left out. No stated cut-off is given here; in the data, active means normalized growth mostly below about 0.91 (no sharp cut-off); inconclusive means no clear call, values can overlap the other calls; inactive means mostly above about 0.92. This is one part of the list.
Experiment: chemical genetic growth profiling, strain panel (AID 1159580);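 further: tested at 20 µM; growth read once vehicle control cultures reached saturation at 30 °C; 1 = growth at the plate median or of vehicle wells; lower values mean less growth of the strain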
Conditions: growth OD

Measured: normalized growth

COc1cc(OC)c2c(c1)O[C@H](c1cc(OC)c(OC)c(OC)c1)[C@H](OC(=O)c1cc(OC)c(OC)c(OC)c1)C2
inactive: S. cerevisiae deletion strains, locus YAL013W, strain DEP1, active compounds read low 1.01 | S. cerevisiae deletion strains, locus YBR021W, strain FUR4, active compounds read low 0.998 | S. cerevisiae deletion strains, locus YBR229C, strain ROT2, active compounds read low 1.02 | S. cerevisiae deletion strains, locus YCL029C, strain bik1, active compounds read low 1.01 | S. cerevisiae deletion strains, locus YDL035C, strain GPR1, active compounds read low 0.994 | S. cerevisiae deletion strains, locus YDL074C, strain BRE1, active compounds read low 0.996 | S. cerevisiae deletion strains, locus YDL101C, strain DUN1, active compounds read low 1 | S. cerevisiae deletion strains, locus YDL134C, strain PPH21, active compounds read low 1 | S. cerevisiae deletion strains, locus YDL185W, strain tfp1, active compounds read low 1.01 | S. cerevisiae deletion strains, locus YDL192W, strain arf1, active compounds read low 1 | S. cerevisiae deletion strains, locus YDR101C, strain arx1, active compounds read low 0.999 | S. cerevisiae deletion strains, locus YDR150W, strain NUM1, active compounds read low 1.01 | S. cerevisiae deletion strains, locus YDR162C, strain NBP2, active compounds read low 1 | S. cerevisiae deletion strains, locus YDR318W, strain mcm21, active compounds read low 0.997 | S. cerevisiae deletion strains, locus YDR388W, active compounds read low 1 | S. cerevisiae deletion strains, locus YDR502C, strain sam2, active compounds read low 0.991 | S. cerevisiae deletion strains, locus YEL061C, strain CIN8, active compounds read low 1.01 | S. cerevisiae deletion strains, locus YER110C, active compounds read low 1 | S. cerevisiae deletion strains, locus YER155C, strain BEM2, active compounds read low 1 | S. cerevisiae deletion strains, locus YER167W, strain BCK2, active compounds read low 1.02 | S. cerevisiae deletion strains, locus YGL078C, strain dbp3, active compounds read low 1 | S. cerevisiae deletion strains, locus YGL086W, strain mad1, active compounds read low 0.991 | S. cerevisiae deletion strains, locus YGL248W, strain PDE1, active compounds read low 1.01 | S. cerevisiae deletion strains, locus YGR078C, strain PAC10, active compounds read low 1.02 | S. cerevisiae deletion strains, locus YGR135W, strain pre9, active compounds read low 0.994 | S. cerevisiae deletion strains, locus YGR229C, strain SMI1, active compounds read low 0.993 | S. cerevisiae deletion strains, locus YGR252W, strain gcn5, active compounds read low 0.933 | S. cerevisiae deletion strains, locus YHR030C, strain SLT2, active compounds read low 1.01 | S. cerevisiae deletion strains, locus YHR079C, strain IRE1 (second series), active compounds read low 1 | S. cerevisiae deletion strains, locus YHR094C, strain hxt1, active compounds read low 0.996 | S. cerevisiae deletion strains, locus YHR129C, strain ARP1, active compounds read low 1.01 | S. cerevisiae deletion strains, locus YHR200W, strain rpn10, active compounds read low 0.999 | S. cerevisiae deletion strains, locus YIL066C, strain RNR3, active compounds read low 0.997 | S. cerevisiae deletion strains, locus YIL073C, strain SPO22, active compounds read low 0.995 | S. cerevisiae deletion strains, locus YIL125W, strain kgd1, active compounds read low 1 | S. cerevisiae deletion strains, locus YIR030C, strain dcg1, active compounds read low 1.01 | S. cerevisiae deletion strains, locus YJL095W, strain BCK1, active compounds read low 1.01 | S. cerevisiae deletion strains, locus YJL134W, strain LCB3, active compounds read low 1.01 | S. cerevisiae deletion strains, locus YJL168C, strain set2, active compounds read low 1 | S. cerevisiae deletion strains, locus YJL187C, strain SWE1 (second series), active compounds read low 1 | S. cerevisiae deletion strains, locus YJR043C, strain POL32, active compounds read low 0.992 | S. cerevisiae deletion strains, locus YJR075W, strain HOC1, active compounds read low 1 | S. cerevisiae deletion strains, locus YKL009W, strain mrt4, active compounds read low 0.983 | S. cerevisiae deletion strains, locus YKL068W, active compounds read low 1.01 | S. cerevisiae deletion strains, locus YKL085W, strain MDH1 (second series), active compounds read low 0.993 | S. cerevisiae deletion strains, locus YKL085W, strain MDH1, active compounds read low 0.993 | S. cerevisiae deletion strains, locus YKL190W, strain CNB1, active compounds read low 0.998 | S. cerevisiae deletion strains, locus YKR001C, strain vps1, active compounds read low 0.99 | S. cerevisiae deletion strains, locus YLR039C, strain RIC1, active compounds read low 1.01 | S. cerevisiae deletion strains, locus YLR058C, strain SHM2, active compounds read low 1.01 | S. cerevisiae deletion strains, locus YLR102C, strain apc9, active compounds read low 1 | S. cerevisiae deletion strains, locus YLR262C, strain YPT6, active compounds read low 1.02 | S. cerevisiae deletion strains, locus YLR268W, strain sec22, active compounds read low 1.01 | S. cerevisiae deletion strains, locus YLR330W, strain CHS5, active compounds read low 1.01 | S. cerevisiae deletion strains, locus YLR342W, strain FKS1 (second series), active compounds read low 1 | S. cerevisiae deletion strains, locus YLR371W, strain rom2, active compounds read low 1.01 | S. cerevisiae deletion strains, locus YLR418C, strain cdc73, active compounds read low 0.973 | S. cerevisiae deletion strains, locus YML016C, strain PPZ1, active compounds read low 1 | S. cerevisiae deletion strains, locus YML032C, strain rad52, active compounds read low 0.992 | S. cerevisiae deletion strains, locus YML124C, strain tub3, active compounds read low 1 | S. cerevisiae deletion strains, locus YMR078C, strain ctf18, active compounds read low 1 | S. cerevisiae deletion strains, locus YMR223W, strain ubp8, active compounds read low 0.994 | S. cerevisiae deletion strains, locus YMR263W, strain SAP30, active compounds read low 1 | S. cerevisiae deletion strains, locus YMR307W, strain GAS1, active compounds read low 0.951 | S. cerevisiae deletion strains, locus YNL067W, strain RPL9B, active compounds read low 1.01 | S. cerevisiae deletion strains, locus YNL128W, strain TEP1, active compounds read low 1.02 | S. cerevisiae deletion strains, locus YNL153C, strain GIM3, active compounds read low 1.01 | S. cerevisiae deletion strains, locus YNL233W, strain BNI4, active compounds read low 1 | S. cerevisiae deletion strains, locus YNL250W, strain rad50, active compounds read low 1 | S. cerevisiae deletion strains, locus YNL271C, strain bni1, active compounds read low 1.01 | S. cerevisiae deletion strains, locus YNL298W, strain CLA4, active compounds read low 1.01 | S. cerevisiae deletion strains, locus YNL307C, strain MCK1, active compounds read low 1 | S. cerevisiae deletion strains, locus YNL322C, strain KRE1, active compounds read low 1 | S. cerevisiae deletion strains, locus YNR052C, strain pop2, active compounds read low 1.01 | S. cerevisiae deletion strains, locus YOL006C, strain TOP1, active compounds read low 0.983 | S. cerevisiae deletion strains, locus YOL012C, strain htz1 0.884 | S. cerevisiae deletion strains, locus YOL147C, strain pex11, active compounds read low 0.996 | S. cerevisiae deletion strains, locus YOR061W, strain CKA2, active compounds read low 1 | S. cerevisiae deletion strains, locus YOR069W, strain VPS5, active compounds read low 0.999 | S. cerevisiae deletion strains, locus YOR136W, strain idh2, active compounds read low 0.997 | S. cerevisiae deletion strains, locus YOR144C, strain elg1, active compounds read low 1 | S. cerevisiae deletion strains, locus YOR184W, strain ser1, active compounds read low 0.987 | S. cerevisiae deletion strains, locus YOR316C, strain cot1, active compounds read low 1 | S. cerevisiae deletion strains, locus YPL055C, strain LGE1, active compounds read low 0.989 | S. cerevisiae deletion strains, locus YPL241C, strain CIN2, active compounds read low 0.986 | S. cerevisiae deletion strains, locus YPR119W, strain clb2, active compounds read low 0.995 | S. cerevisiae deletion strains, locus YPR141C, strain kar3, active compounds read low 1 | S. cerevisiae deletion strains, locus YPR163C, strain tif3, active compounds read low 0.997 | S. cerevisiae deletion strains, locus YPR167C, strain met16, active compounds read low 1.01 | S. cerevisiae deletion strains, strain wtn01, active compounds read low 0.992 | S. cerevisiae strains, strain wild type, active compounds read low 1.01

Source: PubChem BioAssay AID1159580 (chemical genetic matrix, 2015)
